Gli-Sufu antag – Gli-Sufu pathway antagonists, primary screen, luciferase luminescence, Sufu-KO-LIGHT cells, uHTS; Sufu-KO-LIGHT fibroblasts, Gli luciferase reporter luminescence; inhibition, % at 5 µM; 340,000 tested, 0.74% active;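 active = inhibition above about 55%, limit read from the data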;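 note: 0% = DMSO-treated cells and 100% = wells with medium but no cells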
Shn3 3UTR inh – reduction of Shn3 3'UTR firefly luciferase signal, primary screen, Schnurri-3 inhibitor project, cell-based, Clone20 osteoblasts, set 2; AID 588674, 2011; inhibition, % at 12.5 µM; Clone20 osteoblast Shn3 3'UTR firefly luciferase, 24 h; 360,000 tested, 0.52% active;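 active = mean inhibition of at least 75% with every replicate also reaching 75%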;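 note: 0% = median of neutral control wells and 100% = pilot-screen positive control compound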
CSC inhib – cancer stem cell viability inhibitors, primary screen, luminescence; cancer stem cell-like cells viability; 300,000 tested, 1.1% active; inhibition, % at 7.5 µM; in the data active = inhibition above about 75%; tested in HMLE shEcad cells
PAX8 reporter – inhibitors of PAX8-driven TPO luciferase reporter, primary screen, RMG-I cells, single concentration; SteadyGlo, 24 h; 360,000 tested, 1.2% active; inhibition, % at 12.6 µM; AID 652154, 2013;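 active = mean replicate inhibition at least 60% with every replicate also reaching 60%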;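 note: luciferase light reporting Pax8 driven TPO promoter activity; plate controls were median of neutral control wells for no effect and mitoxantrone controls for full effect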
Mdm2-MdmX inh – inhibitors of human Mdm2-MdmX association, primary screen, cell-based, luminescence, split luciferase, SaOS-2, uHTS | AID 485346, 2010 | inhibition, % at 8 µM | Protein Mdm4 (Homo sapiens) + E3 ubiquitin-protein ligase Mdm2 (Homo sapiens), … | 330,000 tested, 3% active | SaOS-2 split-luciferase Mdm2/MdmX complementation;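 active = inhibition of at least 50% at 8 µM in the primary screen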
Target sequence (O15151 whole entry, looked up): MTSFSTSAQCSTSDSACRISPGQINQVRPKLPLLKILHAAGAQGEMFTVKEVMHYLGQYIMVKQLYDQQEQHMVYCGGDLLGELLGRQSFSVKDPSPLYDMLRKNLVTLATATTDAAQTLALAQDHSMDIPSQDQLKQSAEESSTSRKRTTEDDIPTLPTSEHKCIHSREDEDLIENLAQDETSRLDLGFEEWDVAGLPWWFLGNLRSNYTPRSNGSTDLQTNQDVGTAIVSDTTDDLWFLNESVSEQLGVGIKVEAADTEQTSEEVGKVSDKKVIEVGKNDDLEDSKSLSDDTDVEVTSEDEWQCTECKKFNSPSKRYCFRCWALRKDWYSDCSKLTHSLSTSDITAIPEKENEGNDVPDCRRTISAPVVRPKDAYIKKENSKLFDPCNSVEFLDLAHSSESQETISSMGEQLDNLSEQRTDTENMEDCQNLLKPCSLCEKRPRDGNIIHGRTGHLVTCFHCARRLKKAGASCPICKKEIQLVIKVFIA
Target sequence (Q00987 whole entry, looked up): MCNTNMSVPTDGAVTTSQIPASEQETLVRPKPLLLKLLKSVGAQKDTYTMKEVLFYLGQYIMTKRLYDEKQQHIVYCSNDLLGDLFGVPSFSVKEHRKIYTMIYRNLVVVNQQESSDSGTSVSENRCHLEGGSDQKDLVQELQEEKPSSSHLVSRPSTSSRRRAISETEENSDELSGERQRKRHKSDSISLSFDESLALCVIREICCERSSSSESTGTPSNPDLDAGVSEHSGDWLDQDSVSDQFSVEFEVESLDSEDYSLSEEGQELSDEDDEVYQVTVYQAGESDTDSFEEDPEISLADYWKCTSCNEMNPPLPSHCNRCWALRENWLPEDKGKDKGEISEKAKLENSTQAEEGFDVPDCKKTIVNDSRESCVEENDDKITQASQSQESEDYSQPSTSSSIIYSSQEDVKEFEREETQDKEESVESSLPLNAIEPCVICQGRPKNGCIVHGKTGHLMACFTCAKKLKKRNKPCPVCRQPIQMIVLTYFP
Beta apoptosis – inhibitors of cytokine-induced beta cell apoptosis, primary screen, luminescence. INS-1E cytokine-induced death, ATP luminescence, 48 h; percent of positive-control rescue, neutral wells zero. protection from apoptosis, % (concentration not given with the values). 300,000 tested, 0.8% active. AID 435005, 2010;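 active = Every replicate reaches about 75%, or at least half do and their mean reaches it too, limit read from the data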;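 note: 0% = cytokine-treated negative control wells and 100% = positive control rescue; higher means more ATP so stronger rescue from cytokine killing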
The depositor's hits bear a star; x = no result given. Only some compounds are listed: those with a hit (about 4% of all), similar ones and a draw of the others.

SMILES | Gli-Sufu antag | Shn3 3UTR inh | CSC inhib | PAX8 reporter | Mdm2-MdmX inh | Beta apoptosis
COc1ccc(-c2nc(Cn3c(SCc4cccc(F)c4)nc4ccncc43)c(C)o2)cc1OC | 3.6 | -12.7 | 82.4* | -2.3 | 19.3 | 21.4
CCOC(=O)C(=O)NNc1ccc(Cl)cc1 | 0.8 | -2.1 | 81.8* | 7.8 | -18.8 | -1.4
C[C@@H]1CCCCO[C@@H](CN(C)C(=O)C2CCCCC2)[C@H](C)CN([C@@H](C)CO)C(=O)c2cc(NC(=O)Cc3ccccc3)ccc2O1 | x | x | x | -3.4 | x | x
CC(C)(C)n1[nH]c2c3c(ccc2c1=O)C(=O)c1ccccc1C3=O | -2.3 | 26.2 | 48.3 | 7.4 | 40.0 | 85.8*
O=C(c1ccco1)c1nnn(Cc2ccccc2)c1-c1ccccc1 | 0.3 | -0.4 | 78.0* | x | 12.3 | 4.5
Cc1ccc(NS(=O)(=O)c2ccc(N3CCN(c4ccc(O)cc4)CC3)c([N+](=O)[O-])c2)c(C)c1 | 28.6 | 77.8 | 83.1* | 56.0 | 16.8 | 20.2
CCc1cc(CNC(=O)c2ccc3nc(Cc4ccc(OC)c(OC)c4)oc3c2)on1 | 18.8 | 68.3 | -9.2 | -15.0 | 15.5 | 107.2*
N#C[C@H]1[C@@H](c2ccc(C3=CCCCC3)cc2)[C@H](CO)N1C(=O)CN1CCOCC1 | x | x | x | -2.3 | x | x
CCOC(=O)c1cc([N+](=O)[O-])c([N+](=O)[O-])cc1NC(C)=O | -2.6 | 98.1* | 46.3 | 23.3 | x | 1.7
O=C1C=C(c2ccc(F)cc2OCc2ccccc2)C[C@@H](c2ccc(Cl)cc2)C1 | 9.9 | 46.8 | 6.3 | 14.9 | 3.8 | 110.8*
OC[C@H]1[C@H]2c3ccccc3NC[C@H]2N1CC1CCOCC1 | x | x | x | 1.7 | x | x
O=C(Oc1cccc(/C=N/Nc2nc(N3CCOCC3)nc(N3CCOCC3)n2)c1)c1ccco1 | 8.9 | -3.1 | 5.0 | x | 19.8 | 1.5
CCCC(=O)Nc1ccc2c(c1)C(=O)N(C)C[C@@H](OC)[C@H](C)CN(Cc1ccc(-c3ccccn3)cc1)[C@H](C)CO2 | x | x | x | 75.8* | x | x
CCOCc1nnc(NC(=O)CS(=O)(=O)c2ccc(C)cc2)s1 | -9.2 | -4.3 | -10.8 | -7.0 | -8.2 | -2.0
Cc1cccc(-c2ccc([C@@H]3[C@@H](CO)N4CCCCN(S(=O)(=O)c5cccs5)C[C@@H]34)cc2)c1 | x | x | x | 6.7 | x | x
CCCS(=O)(=O)N1CCN(Cc2ccccc2C(F)(F)F)CC1 | 0.9 | -0.4 | 0.4 | x | 11.1 | -10.5
C[C@@H]1CN([C@@H](C)CO)C(=O)Cc2cc(NC(=O)CCC(F)(F)F)ccc2O[C@@H]1CN(C)Cc1ccccc1 | x | x | x | 4.5 | x | x
O=C(C[C@@H]1CC[C@H]2[C@@H](COC[C@@H](O)CN2S(=O)(=O)c2ccc(F)cc2)O1)NCC1CC1 | x | x | x | -14.1 | x | x
O=C(Nc1ccccc1)c1ccc(Nc2c([N+](=O)[O-])cc([N+](=O)[O-])c3ccccc23)cc1 | 21.2 | 70.1 | -3.3 | 17.7 | 47.3 | 22.2
CN1C(=O)c2cc(NC(=O)c3cccc(F)c3)ccc2OC[C@@H]2O[C@@H](CC(=O)NC3CCC3)CC[C@H]21 | x | x | x | 8.8 | x | x
CN(C1=C(NC(=O)c2ccccc2)C(=O)c2ccccc2C1=O)C1CCS(=O)(=O)C1 (stereo not given) | x | 30.5 | 14.3 | -37.3 | 20.8 | 97.3*
Cc1ccc(-c2cc([C@H]3[C@@H]4C=CCC[C@@]4(C)C(=O)N3Cc3ccccc3)ccc2F)cc1 | -25.7 | 2.0 | 111.1* | 22.0 | 17.0 | -2.6
Cc1noc(C)c1S(=O)(=O)Nc1ccc2c(c1)C(=O)N([C@H](C)CO)C[C@@H](C)[C@@H](CN(C)C)OCCCC[C@@H](C)O2 | x | x | x | 3.2 | x | x
N/C(Cc1ccc([N+](=O)[O-])cc1)=N\OC(=O)c1ccc(Br)cc1 | 2.3 | -1.3 | 4.1 | 12.0 | 13.2 | -1.6
COCC(=O)Nc1ccc2c(c1)C(=O)N(C)C[C@H](OC)[C@@H](C)CN(CC1CC1)[C@H](C)CO2 | x | x | x | -12.5 | x | x
SMILES | Gli-Sufu antag | Shn3 3UTR inh | CSC inhib | PAX8 reporter | Mdm2-MdmX inh | Beta apoptosis
Cc1ccccc1/C=N/Nc1ccnc2cc(Cl)ccc12 | 2.3 | 82.4 | 83.6* | 7.0 | x | 95.3*
O=C(C[C@H]1C[C@@H]2c3cc(NS(=O)(=O)c4ccc(F)cc4)ccc3O[C@@H]2[C@H](CO)O1)NCc1ccc(-c2ccccc2)cc1 | x | x | x | 64.5* | x | x
C/C(=N\NC(=O)c1cc(Cl)ccc1O)c1ccc(Br)s1 | -56.6 | -80.1 | 103.2* | -44.7 | -21.7 | -2.8
O=C(C[C@H]1CC[C@@H]2[C@H](COC[C@H](O)CN2Cc2ccc(Cl)cc2)O1)Nc1nccs1 | x | x | x | 0.1 | x | x
COC(=O)[C@]12CCCCC=C1N(Cc1cccc3ccccc13)C(=O)[C@H](CC(=O)N1CCN(C(=O)c3ccco3)CC1)C2 | x | x | x | 92.4* | x | x
Oc1ccccc1N1CCN(c2ncnc3scc(-c4ccc(F)cc4)c23)CC1 | 1.6 | 17.6 | 16.1 | 28.9 | 39.2 | 15.1
CN(C)CC1CCCCC1OC(=O)c1ccc(Cl)cc1 (stereo not given) | 9.9 | 13.1 | x | -17.2 | 8.7 | -15.9
Cc1ccc(S(=O)(=O)N[C@H]2C=C[C@@H](CC(=O)N3CCc4ccccc4C3)O[C@H]2CO)cc1 | x | x | x | 12.4 | x | x
COc1cc(C[C@H](C)[C@H](C)Cc2ccc3c(c2)OCO3)ccc1O | -11.6 | 14.4 | 126.5* | x | -16.9 | -11.5
N#C[C@@H]1[C@@H](c2ccc(-c3ccccc3)cc2)[C@@H](CO)N1C(=O)Cc1ccncc1 | x | x | x | 68.3* | x | x
CCC(C)N1CCN(C(=O)C2CCN(S(=O)(=O)c3c(C)noc3/C=C/c3ccco3)CC2)CC1 (stereo not given) | 11.4 | -14.3 | 18.2 | 70.4* | 26.8 | -0.3
O=C(NNC(=O)c1cc(-c2ccc(Cl)c(Cl)c2)nc2ccccc12)Nc1ccccc1 | 16.6 | 0.8 | 92.2* | x | 49.8 | 9.3
CCc1nnc(NC(=O)c2cccc(C(=O)Nc3nnc(CC)s3)n2)s1 | 84.6* | 88.1* | 40.2 | 25.5 | x | 76.2*
C[C@H](CO)N1C[C@H](C)[C@H](CN(C)C(=O)NC2CCCCC2)OCCCC[C@H](C)Oc2ccc(NC(=O)Nc3ccc(C(F)(F)F)cc3)cc2C1=O | x | x | x | 93.3* | x | x
N#C[C@H]1[C@H](c2ccc(-c3ccccc3)cc2)[C@H](CO)N1C(=O)Cc1ccncc1 | x | x | x | 14.2 | x | x
COc1cc(CN2CCN(S(=O)(=O)c3ccccc3)CC2)cc(OC)c1OC | 4.9 | 0.2 | -17.0 | 4.1 | 0.7 | -4.7
COc1cccc(-c2nc(-c3ccc(NC(=O)c4cccnc4)cc3)no2)c1 | -18.8 | 35.0 | 17.6 | x | 27.9 | 114.0*
COc1ccc(OC)c(CN2CCN(Cc3ccc(OC)c(OC)c3OC)CC2)c1 | x | -1.3 | x | -1.2 | x | x
COc1cc(/C=N/NC(=O)C(=O)/C=C2\NC3(CCCC3)Cc3ccccc32)ccc1O | 22.6 | 16.2 | x | 8.8 | 5.7 | 0.3
COc1ccc2c3c(n(C)c2c1)[C@H](CO)N(C(=O)Nc1ccc(F)cc1)CC31CCN(C(=O)c2ccc3c(c2)OCO3)CC1 | x | x | x | 76.9* | x | x
Cc1nc(NC(=O)c2ccco2)sc1-c1csc(Nc2ccc(Cl)cc2)n1 | 4.5 | 5.6 | 91.4* | 8.5 | 19.1 | 7.3
